Only some compounds are listed: those with a hit (about 9.5% of all), similar ones and a draw of the others.
Tau fibril ThT: qHTS for Inhibitors of Tau Fibril Formation, Thioflavin T Binding; Microtubule-associated protein tau (Homo sapiens), P10636; AID 1460, 2008; Potency, µM (doses to about 57.4 µM), inactives show at the top dose activity, negative = inhibition, actives largely listed as inhibitors; actives 2.1% (n = 270,000); recombinant tau K18 P301L, heparin-induced fibrillization, ThT fluorescence; further: nearly all actives have a fitted effect of over 55% in size
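ThT emission at 510 nm, taken 1 hr after adding 30 uM dye, quantifies aggregates formed when 20 uM heparin acts on human tau K18 P301L for 6 hr at 37 C.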
NPSR antag: qHTS Assay for Antagonists of the Neuropeptide S Receptor: cAMP Signal Transduction; actives 1% (n = 220,000); CHO-NPSR cells, cAMP TR-FRET, antagonist mode; Potency, µM (titrated, usually from 38.3 µM), for inactives: at the highest dose activity change, negative = inhibition, most hits filed as inhibitors; Q6W5P4; further: nearly all actives have a fitted effect of over 50% in size
Target sequence (Q6W5P4 whole entry, looked up): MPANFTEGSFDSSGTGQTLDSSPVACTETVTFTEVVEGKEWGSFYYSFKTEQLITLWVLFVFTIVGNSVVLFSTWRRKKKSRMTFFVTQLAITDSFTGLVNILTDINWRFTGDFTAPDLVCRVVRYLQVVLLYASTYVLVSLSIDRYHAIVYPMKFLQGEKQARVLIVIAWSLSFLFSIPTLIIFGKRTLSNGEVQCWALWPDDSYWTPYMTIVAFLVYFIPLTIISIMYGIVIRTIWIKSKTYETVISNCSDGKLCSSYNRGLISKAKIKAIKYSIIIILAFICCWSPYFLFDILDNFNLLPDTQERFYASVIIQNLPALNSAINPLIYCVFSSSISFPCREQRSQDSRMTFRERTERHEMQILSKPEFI
ALDH1A1 inh: qHTS Assay for Inhibitors of Aldehyde Dehydrogenase 1 (ALDH1A1); Aldehyde dehydrogenase 1A1 (Homo sapiens), P00352; Purified ALDH1A1, NADH fluorescence, propionaldehyde substrate; Potency, µM (doses to about 75.3 µM), for inactives: top-dose activity, negative = inhibition, most hits filed as inhibitors; actives 7.3% (n = 220,000); AID 1030, 2008; active means well fitted inhibition curve with a large enough effect, not every such curve was filed as active; inconclusive means small, poorly fitted or top-dose-only effect, or another doubt; inactive means no such curve, though single readings can be large or run the other way;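 further: plate controls were no enzyme wells and a reference inhibitor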
HPGD block: qHTS Assay for Inhibitors of HPGD (15-Hydroxyprostaglandin Dehydrogenase); 15-hydroxyprostaglandin dehydrogenase [NAD(+)] (Homo sapiens), P15428; purified HPGD, NADH fluorescence kinetic, PGE2 substrate; Potency, µM, for the others: at the highest dose activity change, negative = inhibition, usual class: inhibitors; actives 4.3% (n = 150,000); AID 894, 2007; active means well fitted inhibition curve with a large enough effect, not every such curve was filed as active; inconclusive means small, poorly fitted or top-dose-only effect, or another doubt; inactive means no such curve, though single readings can be large or run the other way
Target sequence (P15428 whole entry, looked up): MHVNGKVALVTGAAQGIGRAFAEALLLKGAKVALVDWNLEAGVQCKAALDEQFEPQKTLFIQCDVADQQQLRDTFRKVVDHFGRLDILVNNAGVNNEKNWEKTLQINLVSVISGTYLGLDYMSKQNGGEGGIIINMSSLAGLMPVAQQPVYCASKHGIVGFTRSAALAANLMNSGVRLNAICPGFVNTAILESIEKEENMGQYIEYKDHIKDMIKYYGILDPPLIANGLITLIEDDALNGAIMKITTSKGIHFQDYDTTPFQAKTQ
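20 nM HPGD preincubated 15 min at room temperature with compound in 50 mM Tris-HCl pH 8, 0.01% Tween 20. Started with 1 mM NAD+ and 30 uM prostaglandin E2; NADH fluorescence (360/450 nm) read 5 times over 30-s intervals, last minus first.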
Tau fibril FP: qHTS for Inhibitors of Tau Fibril Formation, Fluorescence Polarization; Microtubule-associated protein tau (Homo sapiens), P10636; K18 P301L tau heparin fibrillization, Alexa594 FP, 6 h; Potency, µM (series often up to 57.7 µM), inactives show at the top dose activity, negative = inhibition, hits mostly inhibitors; actives 0.39% (n = 280,000); further: nearly all actives have a fitted effect of over 55% in size
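Heparin (20 uM) drove fibril formation of recombinant tau K18 P301L, 15 uM unlabeled with 0.24 uM Alexa 594 label, for 6 hr at 37 C in 100 mM sodium acetate pH 7. Fluorescence polarization (555/632 nm) read 1 hr after 30 uM ThT.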
Tau fluor cs: Counterscreen qHTS for Inhibitors of Tau Fibril Formation, Fluorescence Polarization. Potency, µM (top dose mostly 57.7 µM), inactives show top-dose activity change, negative = decrease. tau K18 P301L Alexa594 fluorescence, heparin fibrillization. actives 0.93% (n = 280,000). AID 1463, 2008; further: nearly all actives have a fitted effect of over 55% in size
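Human tau K18 P301L (15 uM unlabeled, 0.24 uM Alexa 594-labeled) in 100 mM sodium acetate pH 7 with 20 uM heparin, 6 hr at 37 C. ThT 30 uM added, 1 hr ambient; Alexa 594 FP and total fluorescence read at 555/632 nm.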
* = called active by the depositor; [ ] = dose if it differs, or a comment. Unless noted, the call rests on the fitted dose curve; in most records, active means well fitted curve in the direction sought with a large enough effect; inconclusive means small, poorly fitted or top-dose-only effect, or another doubt; inactive means no such curve, though single readings can be large; an effect the other way counts as inactive or inconclusive. Unless noted, on the % scale 0 is the no-effect control and ±100 the full control effect; potency means the concentration at half of the fitted maximal effect.

What do the screens show for `O=C1CC(N(O)c2ccccc2)C(=O)N1c1ccc(Cl)c(Cl)c1` (stereo not drawn)?
NPSR antag: 0%; Tau fibril FP: 13%; Tau fluor cs: -18%

Results for CC(CCN)(CCN)[N+](=O)[O-] ?
ALDH1A1 inh: -9%[13.5 µM]; HPGD block: -14%

How did CCOC(=O)/C(=C\c1cn(C)c2ccccc12)[N+](=O)[O-] do in these assays?
Tau fibril ThT: -6%; NPSR antag: -31%; ALDH1A1 inh: 6.3µM*; HPGD block: 3.5µM*; Tau fibril FP: 2%; Tau fluor cs: 2%

What do the screens show for `Cn1c(=O)[nH]c(=O)c2c1nc(N1CCCC1)n2CCCSc1nc2ccccc2o1`?
Tau fibril ThT: 0%; NPSR antag: -20%[46.1 µM]; ALDH1A1 inh: -3%; HPGD block: 28µM*; Tau fibril FP: 5%; Tau fluor cs: 1%

What do the screens show for `Cc1ccc(S(=O)(=O)NC(C)(C)CSc2nnc(Nc3ccccc3)s2)cc1`?
Tau fibril ThT: -17%; NPSR antag: inconclusive; ALDH1A1 inh: 20µM*; HPGD block: -10%; Tau fibril FP: 4%; Tau fluor cs: 18µM*[quencher]

What do the screens show for `S=c1nc[nH]c2nc[nH]c12`?
Tau fibril ThT: -5%; ALDH1A1 inh: 7.9µM*; HPGD block: inconclusive; Tau fibril FP: -2%; Tau fluor cs: -8%

Results for CCc1nnc(SCc2ccc(F)cc2Cl)c2cc3sc(C)cc3n12 ?
Tau fibril ThT: -13%; Tau fibril FP: 0%; Tau fluor cs: -3%

What do the screens show for `O=C(/C=C/c1ccc(Br)o1)Nc1nccs1`?
Tau fibril ThT: -14%; NPSR antag: -11%; ALDH1A1 inh: 22µM*; Tau fibril FP: -1%; Tau fluor cs: -2%

What do the screens show for `O=C(O)CCCCCNc1ccc2nsnc2c1[N+](=O)[O-]`?
Tau fibril ThT: 6%; NPSR antag: -2%; ALDH1A1 inh: -5%; HPGD block: 28µM*; Tau fibril FP: -1%; Tau fluor cs: -1%

What do the screens show for `CCc1cc[n+](/C(C(=S)Nc2cccc(C)c2)=C(/[O-])c2ccc(C)c([N+](=O)[O-])c2)cc1`?
Tau fibril ThT: inconclusive; NPSR antag: -10%; ALDH1A1 inh: inconclusive; HPGD block: -20%; Tau fibril FP: 12%; Tau fluor cs: -17%

How did N#Cc1c(SCC(N)=O)nc2c(c1-c1ccc(O)cc1)CCCC2 do in these assays?
Tau fibril ThT: -2%; NPSR antag: -7%[46.1 µM]; ALDH1A1 inh: 7.1µM*; HPGD block: -23%; Tau fibril FP: -10%; Tau fluor cs: -12%

What do the screens show for `CCCCCCC(=O)N(O)C1CC(=O)N(c2ccc(F)cc2)C1=O` (stereo not drawn)?
Tau fibril ThT: -17%; NPSR antag: -11%; Tau fibril FP: 18%; Tau fluor cs: 0%

How did Cc1cnc(C(=O)OCC(=O)c2csc(N3CCCCC3)n2)cn1 do in these assays?
Tau fibril ThT: 13%; NPSR antag: -8%[46.1 µM]; ALDH1A1 inh: 18µM*; HPGD block: inconclusive; Tau fibril FP: -1%; Tau fluor cs: 6%

How did COc1cc(C2NC(=O)NC(C)=C2C(=O)OC(C)C)ccc1OC(=O)c1ccco1 (stereo not drawn) do in these assays?
Tau fibril ThT: -5%; NPSR antag: 0%; ALDH1A1 inh: 20%; HPGD block: -3%; Tau fibril FP: 2%; Tau fluor cs: -4%

What do the screens show for `O=C(COC(=O)c1cc(-c2ccc(Cl)s2)nc2ccccc12)NCc1ccco1`?
Tau fibril ThT: inconclusive; NPSR antag: inconclusive; ALDH1A1 inh: inconclusive; HPGD block: -16%; Tau fibril FP: inconclusive; Tau fluor cs: inconclusive

Results for O=C(O)c1ccccc1NSc1ccccc1[N+](=O)[O-] ?
Tau fibril ThT: inconclusive; NPSR antag: -9%; ALDH1A1 inh: inconclusive; Tau fibril FP: 0%; Tau fluor cs: -17%

What do the screens show for `Cc1cccc(N(Cc2ccccc2)C(=O)CCl)c1`?
Tau fibril ThT: -4%; NPSR antag: -36%; ALDH1A1 inh: 0.28µM*; Tau fibril FP: 14%; Tau fluor cs: 7%

What do the screens show for `CCCCn1c(/C=N/Nc2nc3ccccc3[nH]2)nc2ccccc21`?
Tau fibril ThT: inconclusive; NPSR antag: 13µM*; ALDH1A1 inh: 12%; HPGD block: -2%; Tau fibril FP: 9%; Tau fluor cs: inconclusive

What do the screens show for `Cc1cc(C)c2nc3s/c(=C/c4ccc5c(c4)n(C)c(=O)n5C)c(=O)n3c2c1`?
Tau fibril ThT: -9%; NPSR antag: -5%[46.1 µM]; ALDH1A1 inh: 18µM*; HPGD block: 16µM*; Tau fibril FP: -1%; Tau fluor cs: 2%

Results for Cc1cc(NC(=O)c2ccc(Br)c(S(=O)(=O)N3CCCC3)c2)no1 ?
Tau fibril ThT: -14%; NPSR antag: 9%[46.1 µM]; ALDH1A1 inh: -6%; HPGD block: -3%; Tau fibril FP: inconclusive; Tau fluor cs: -14%

How did COc1ccc(-n2ccnc(NCc3ccc(Cl)cc3)c2=O)cc1 do in these assays?
Tau fibril ThT: -17%; Tau fibril FP: -7%; Tau fluor cs: -25%

How did COc1ccc(C(=O)CC(Nc2ccc([N+](=O)[O-])cc2)c2ccc(OC)cc2)cc1 (stereo not drawn) do in these assays?
Tau fibril ThT: -20%; NPSR antag: -17%[46.1 µM]; ALDH1A1 inh: inconclusive; HPGD block: -12%; Tau fibril FP: inconclusive; Tau fluor cs: inconclusive

Results for CCc1ccc(NC(=O)C2CC(=O)Nc3ncnn32)cc1 (stereo not drawn) ?
Tau fibril ThT: 0%; NPSR antag: 14%; ALDH1A1 inh: 25µM*; HPGD block: -9%; Tau fibril FP: -1%; Tau fluor cs: -1%

What do the screens show for `CC(=O)c1cccc(N2Cc3ccccc3C2=NC(=O)CCl)c1`?
Tau fibril ThT: inconclusive; NPSR antag: -9%; ALDH1A1 inh: 3.5µM*; Tau fibril FP: 0%; Tau fluor cs: -3%

Results for CC(=O)Nc1ccc(S(=O)(=O)N2CCSC2C(=O)O)cc1 (stereo not drawn) ?
Tau fibril ThT: -15%; NPSR antag: 5%[46.1 µM]; ALDH1A1 inh: 18µM*; HPGD block: -14%; Tau fibril FP: 5%; Tau fluor cs: -1%

How did O=C(Nc1cccc(Cl)c1)Nc1nnc(CC2=CCCCC2)s1 do in these assays?
Tau fibril ThT: 11%; NPSR antag: -6%; ALDH1A1 inh: 6%; HPGD block: -6%; Tau fibril FP: 11µM*; Tau fluor cs: inconclusive

Screening results (PubChem)
